Out of some 39,000 compounds screened, about 1,500 (3.8%) were called active. This excerpt belongs to a sample that is enriched for actives.
test system: HSkMC (human skeletal muscle cells); experiment: cytotoxicity call (relative viability < 0.9); settings: 10 µM

| Compound | cytotoxicity call |
| --- | --- |
| COc1ccc(S(=O)(=O)N(C)C[C@H]2Oc3ccc(NC(=O)Cc4ccccc4)cc3C(=O)N([C@H](C)CO)C[C@@H]2C)cc1 | active |
| C[C@@H]1CN([C@H](C)CO)C(=O)c2cccc(NS(C)(=O)=O)c2O[C@@H]1CN(C)Cc1ccc(C(=O)O)cc1 | inactive |
| C[C@@H]1CCCCO[C@H](CN(C)Cc2ccc(C(=O)O)cc2)[C@H](C)CN([C@@H](C)CO)C(=O)c2cc(NC(=O)c3ccccc3)ccc2O1 | inactive |
| C[C@H](CO)N1C[C@H](C)[C@H](CN(C)Cc2ccc(C(F)(F)F)cc2)OCCCC[C@H](C)Oc2ccc(NS(=O)(=O)c3ccc(Cl)cc3)cc2C1=O | active |
| O=C(C[C@H]1C[C@H]2c3cc(NC(=O)Nc4ccc(C(F)(F)F)cc4)ccc3O[C@H]2[C@@H](CO)O1)NCCc1ccccc1 | inactive |
| O=C1c2ccccc2C(=O)c2c(NCCNCCO)ccc(NCCNCCO)c21 | active |
| COC(=O)[C@H](Cc1ccccc1)N1CC2=C[C@@H](C3CC3)n3c(=O)n(C)c(=O)n3[C@H]2[C@@H]1[C@@H](O)CCn1cc(-c2cccc(/C=C/C(=O)NO)c2)nn1 | inactive |
| C[C@H](CO)N1C[C@H](C)[C@@H](CN(C)C(=O)Nc2ccc(C(F)(F)F)cc2)Oc2c(NC(=O)Nc3cccc4ccccc34)cccc2C1=O | active |
| C=C1c2cccc(O)c2C(=O)C2=C(O)[C@]3(O)C(O)=C(C(N)=O)C(=O)[C@@H](N(C)C)[C@@H]3[C@@H](O)[C@H]12 | inactive |
| O=C1CN(S(=O)(=O)Cc2ccccc2)C[C@H]2[C@H](c3ccc(C#Cc4cccc(F)c4)cc3)[C@H](CO)N12 | active |
| Cc1cccc(S(=O)(=O)N2C[C@@H](O)COC[C@@H]3O[C@H](CC(=O)NCCCN4CCOCC4)CC[C@H]32)c1 | inactive |
| C[C@H](CO)N1C[C@H](C)[C@@H](CN(C)C(=O)c2ccccc2)OCCCC[C@H](C)Oc2ccc(NC(=O)Nc3cccc4ccccc34)cc2C1=O | inactive |
| C[C@@H]1CN([C@H](C)CO)C(=O)c2cc(NC(=O)Nc3ccc4c(c3)OCO4)ccc2O[C@@H](C)CCCCO[C@@H]1CN(C)Cc1ccc2c(c1)OCO2 | inactive |
| C[C@@H]1CN([C@@H](C)CO)S(=O)(=O)c2ccc(-c3cncnc3)cc2O[C@H]1CN(C)C(=O)Cc1ccncc1 | inactive |
| C[C@H]1CN([C@@H](C)CO)C(=O)c2cccc(NS(=O)(=O)c3ccc(F)cc3)c2O[C@H]1CN(C)C(=O)Nc1cccc2ccccc12 | inactive |
| Cc1noc(C)c1NC(=O)Nc1ccc2c(c1)CC(=O)N([C@H](C)CO)C[C@@H](C)[C@H](CN(C)S(=O)(=O)c1cn(C)cn1)O2 | inactive |
| C[C@@H]1CN([C@@H](C)CO)C(=O)c2c(c3ccccc3n2C)-c2ccccc2CO[C@@H]1CN(C)S(=O)(=O)c1ccc(C(F)(F)F)cc1 | inactive |
| COc1ccc(NC(=O)N(C)C[C@@H]2OCCCC[C@H](C)Oc3ccc(NC(=O)Nc4cccc5ccccc45)cc3C(=O)N([C@H](C)CO)C[C@@H]2C)cc1 | inactive |
| Cc1noc(C)c1S(=O)(=O)N(C)C[C@@H]1Oc2ccc(NC(=O)NC3CCCCC3)cc2CC(=O)N([C@H](C)CO)C[C@H]1C | inactive |
| C[C@H]1CCCCO[C@H](CN(C)C(=O)Nc2ccc(C(F)(F)F)cc2)[C@@H](C)CN([C@@H](C)CO)C(=O)c2cc(NS(=O)(=O)c3ccc(F)cc3)ccc2O1 | active |
| O=C(C[C@H]1CC[C@@H]2[C@H](COC[C@H](O)CN2C(=O)c2ccccc2)O1)NCCCN1CCOCC1 | inactive |

| Compound | cytotoxicity call |
| --- | --- |
| COc1ccc(NC(=O)Nc2ccc3c(c2)C(=O)N([C@@H](C)CO)C[C@@H](C)[C@H](CN(C)Cc2ccc(C(F)(F)F)cc2)OCCCC[C@H](C)O3)cc1 | inactive |
| Cc1noc(C)c1NC(=O)N(C)C[C@@H]1Oc2ncc(C#Cc3ccccc3)cc2C(=O)N([C@H](C)CO)C[C@@H]1C | inactive |
| C[C@@H]1CN([C@@H](C)CO)C(=O)c2cc(NC(=O)Nc3ccc(C(F)(F)F)cc3)ccc2O[C@@H]1CN(C)S(=O)(=O)c1ccc(Cl)cc1 | active |
| C[C@@H]1CN([C@H](C)CO)C(=O)Cc2cc(NC(=O)Cc3cn(C)c4ccccc34)ccc2O[C@H]1CN(C)Cc1ccc(C(F)(F)F)cc1 | inactive |
| Cc1noc(C)c1NC(=O)N(C)C[C@H]1Oc2c(NC(=O)NC(C)C)cccc2C(=O)N([C@H](C)CO)C[C@H]1C | inactive |
| Cc1ccc(S(=O)(=O)Nc2ccc3c(c2)C(=O)N([C@@H](C)CO)C[C@H](C)[C@H](CN(C)Cc2ccc(C(F)(F)F)cc2)OCCCC[C@@H](C)O3)cc1 | inactive |
| C[C@@H]1CN([C@H](C)CO)C(=O)Cc2cc(NC(=O)Cc3ccccc3)ccc2O[C@@H]1CN(C)Cc1ccc(Cl)c(Cl)c1 | active |
| C[C@@H]1CN([C@H](C)CO)C(=O)c2cc(NC(=O)Cc3ccccc3)ccc2O[C@@H](C)CCCCO[C@@H]1CN(C)Cc1ccc(Cl)c(Cl)c1 | inactive |
| C[C@H](O)C(=O)Nc1c(I)c(C(=O)NC(CO)CO)c(I)c(C(=O)NC(CO)CO)c1I | inactive |
| Cc1ccc(S(=O)(=O)N(C)C[C@H]2Oc3ccc(NC(=O)CCN4CCOCC4)cc3C(=O)N([C@H](C)CO)C[C@@H]2C)cc1 | inactive |
| C[C@@H]1CN([C@@H](C)CO)C(=O)c2cccc(NS(=O)(=O)c3ccc(F)cc3)c2O[C@H]1CN(C)C(=O)Nc1cccc2ccccc12 | active |
| C[C@H](CO)N1C[C@H](C)[C@@H](CN(C)C(=O)Nc2ccc(C(C)(C)C)cc2)OCc2cn(nn2)CCCC1=O | inactive |
| CC(C)(N)c1cn(C2CCN(C(=O)C3CCC(C(C)(C)C)CC3)CC2)nn1 (stereo not drawn) | inactive |
| C[C@H]1CN([C@@H](C)CO)C(=O)c2cc(NC(=O)Cc3cn(C)c4ccccc34)ccc2O[C@@H]1CN(C)C(=O)Nc1cccc2ccccc12 | inactive |
| COc1ccc(S(=O)(=O)Nc2ccc3c(c2)CC(=O)N([C@H](C)CO)C[C@H](C)[C@@H](CN(C)Cc2ccc(-c4ccccc4)cc2)O3)cc1 | inactive |
| O=C1CN(S(=O)(=O)Cc2ccccc2)C[C@H]2[C@@H](c3ccc(C#Cc4cccc(F)c4)cc3)[C@H](CO)N12 | inactive |
| Cc1ccc(-c2ccc3c(c2)O[C@H](CN(C)C(=O)Nc2ccc(C(F)(F)F)cc2)[C@H](C)CN([C@@H](C)CO)S3(=O)=O)cc1 | inactive |
| COc1ccc(S(=O)(=O)N(C)C[C@@H]2Oc3ccc(NS(C)(=O)=O)cc3CC(=O)N([C@@H](C)CO)C[C@H]2C)cc1 | inactive |
| C[C@@H]1CN([C@@H](C)CO)C(=O)c2cc(NC(=O)Cc3ccccc3)ccc2O[C@@H](C)CCCCO[C@@H]1CN(C)C(=O)Nc1cccc2ccccc12 | inactive |
| CS(=O)(=O)Nc1ccc2c(c1)[C@@H]1C[C@@H](CC(=O)NCc3ccc(-c4ccccc4)cc3)O[C@H](CO)[C@@H]1O2 | inactive |
| C[C@@H]1CCCCO[C@H](CN(C)S(=O)(=O)c2ccc(Cl)cc2)[C@@H](C)CN([C@H](C)CO)C(=O)c2cc(NC(=O)Nc3ccc4c(c3)OCO4)ccc2O1 | inactive |

| Compound | cytotoxicity call |
| --- | --- |
| c1cnc2c(SCc3nc4ccccc4s3)cccc2c1 | active |
| C[C@H](CO)N1C[C@H](C)[C@H](CN(C)C(=O)Nc2ccc(C(F)(F)F)cc2)Oc2ccc(NC(=O)Nc3ccc(C(F)(F)F)cc3)cc2CC1=O | active |
| Cc1noc(C)c1NC(=O)Nc1ccc2c(c1)C(=O)N([C@H](C)CO)C[C@H](C)[C@H](CN(C)C(=O)Cc1ccccc1)OCCCC[C@@H](C)O2 | inactive |
| COCC(=O)N1CC[C@]2(CC1)CN([C@@H](CO)c1c2c2ccc(cc2n1C)OC)C(=O)CN1CCOCC1 | inactive |
| C[C@@H]1CN([C@H](C)CO)C(=O)c2cc(NS(=O)(=O)c3ccccc3)ccc2O[C@@H](C)CCCCO[C@@H]1CN(C)Cc1ccccc1 | inactive |
| COc1ccc(CN(C)C[C@@H]2OCCCC[C@H](C)Oc3ccc(NC(=O)NC4CCCCC4)cc3C(=O)N([C@@H](C)CO)C[C@H]2C)cc1 | inactive |
| C[C@H](CO)N1C[C@H](C)[C@H](CN(C)Cc2ccc(-c3ccccc3)cc2)Oc2ccc(NC(=O)Nc3ccc4c(c3)OCO4)cc2CC1=O | inactive |
| O=C(Nc1ccc2ccccc2c1)c1ccc(Cl)cc1Cl | inactive |
| O=C(O)[C@H]1CCCNC1 | inactive |
| O=C1c2cccc(O)c2C(=O)c2c(O)cccc21 | inactive |
| CC(C)(C)S(=O)N1Cc2cc(C(=O)N3CCN(Cc4ccccc4)CC3)nc(-c3cccc(-c4cc5ccccc5o4)c3)c2[C@H]1CCO (stereo partly drawn) | active |
| Cc1ccc(S(=O)(=O)N2C[C@H](O)COC[C@H]3O[C@@H](CC(=O)N[C@@H]4CCN(Cc5ccccc5)C4)CC[C@@H]32)cc1 | inactive |
| C[C@H](CO)N1C[C@H](C)[C@@H](CN(C)C(=O)C2CCOCC2)Oc2ncc(-c3cccc(C#N)c3)cc2C1=O | inactive |
| C[C@H]1CN([C@@H](C)CO)C(=O)c2cccc(NC(=O)Nc3ccc4c(c3)OCO4)c2O[C@H]1CN(C)Cc1ccc(-c2ccccc2)cc1 | inactive |
| COc1ccc(S(=O)(=O)N2CC(NC(=O)Cn3ccc(=O)n(C)c3=O)C2)cc1 | inactive |
| COc1ccc(CC(N)C(=O)NC2C(CO)OC(n3cnc4c(N(C)C)ncnc43)C2O)cc1.Cl.Cl (stereo not drawn) | active |
| C=CCC[C@H](Cc1ccc(F)cc1)C(=O)OC[C@H](Cc1c[nH]c2ccccc12)NC(=O)[C@H](CC=C)CC(=O)N[C@@H](CO)Cc1ccccc1 | inactive |
| C[C@@H]1CN([C@@H](C)CO)C(=O)c2cccc(NC(=O)Nc3cccc4ccccc34)c2O[C@@H]1CN(C)Cc1ccc(Cl)c(Cl)c1 | inactive |
| C=CCC[C@@H](Cc1ccc(F)cc1)C(=O)OC[C@@H](NC(=O)[C@H](CC=C)CC(=O)N(CCO)Cc1ccccc1)c1ccccc1 | inactive |
| CC(C)NC(=O)Nc1ccc2c(c1)C(=O)N(C)[C@H]1CC[C@H](CC(=O)NCc3ccc(F)cc3)O[C@H]1CO2 | inactive |
| C[C@H](CO)N1C[C@H](C)[C@H](CN(C)C(=O)Nc2cccc3ccccc23)Oc2ccc(NS(=O)(=O)c3ccc(F)cc3)cc2C1=O | inactive |
